Bioassay records deposited in PubChem by National Center for Advancing Translational Sciences (NCATS).
FEN1 inhibitor: inhibitors of human flap endonuclease 1. AID 588795. Recombinant FEN1 flap cleavage, fluorescence, 15 min. Potency, µM (highest dose often 114 µM), most hits filed as inhibitors. 390,000 tested, 0.35% active; note: nearly all actives have a fitted effect of over 65% in size
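With each library titrated from low to high concentration, compounds met 10 nM FEN1 for 15 min at room temperature before 50 nM substrate was added; readings at 0 and 15 min fed four-parameter Hill curve fits.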
POLB inh: blocks human DNA polymerase beta activity; Pol beta primer extension/strand displacement, fluorescence kinetic; Potency, µM (series often up to 114 µM), hits mostly inhibitors; 340,000 tested, 1.3% active
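Pol beta (10 nM) was preincubated with compound for 15 min at room temperature. The reaction was then started with 50 nM substrate and read immediately and after a further 10 min at room temperature.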
Pol kappa inh: DNA polymerase kappa (human) inhibition. Q9UBT6. purified Pol kappa, fluorescent DNA synthesis assay, 10 min. Potency, µM (titrated, usually from 107 µM), hits mostly inhibitors. 400,000 tested, 0.53% active. AID 588579
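50 nM final substrate added after 15 min RT preincubation of 10 nM Pol kappa with compound; fluorescence read at 0 and 10 min.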
POLI inh: DNA polymerase iota (human) inhibition; 390,000 tested, 1% active; Pol iota fluorescent replication assay, 10 min; Potency, µM (series often up to 115 µM), usual class: inhibitors; Q9UNA4; AID 588590
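Pol iota at 10 nM preincubated 15 min with compounds at room temperature; reaction started with fluorescent substrate, 50 nM final. Fluorescence read kinetically at 0 and 10 min; buffer-only wells as negative control.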
POLH inh: inhibitors of human DNA polymerase eta; Potency, µM (top dose mostly 114 µM), hits mostly inhibitors; Q9Y253; 390,000 tested, 1.2% active; recombinant Pol eta, fluorescent DNA replication assay
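Pol eta (10 nM) was preincubated with compounds for 15 min at room temperature, after which fluorescent replication substrate (50 nM final) was added to start the reaction. Fluorescence was read kinetically at 0 and 10 min.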
WRN inhibitor: WRN helicase (human) inhibition; Q14191; WRN helicase unwinding, fluorescent forked duplex, kinetic; Potency, µM (top dose mostly 114 µM), usual class: inhibitors; 360,000 tested, 0.46% active; AID 651768; note: nearly all actives have a fitted effect of over 55% in size
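WRN at 20 nM final preincubated with compound 15 min at room temperature; reaction started with 100 nM fluorophore/quencher forked duplex oligonucleotide and 2 mM ATP final. Unwinding followed kinetically by red fluorescence (ex 525, em 598 nm).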
PGK validate: TbPGK inhibition, hit validation; 500 tested, 79% active; shares compounds with Pol kappa inh; TbPGK coupled GAPDH assay, Kinase-Glo luminescence; Potency, µM (series often up to 57.5 µM), actives largely listed as inhibitors; note: nearly all actives have a fitted effect of over 65% in size
Target sequence (P07378 whole entry, looked up): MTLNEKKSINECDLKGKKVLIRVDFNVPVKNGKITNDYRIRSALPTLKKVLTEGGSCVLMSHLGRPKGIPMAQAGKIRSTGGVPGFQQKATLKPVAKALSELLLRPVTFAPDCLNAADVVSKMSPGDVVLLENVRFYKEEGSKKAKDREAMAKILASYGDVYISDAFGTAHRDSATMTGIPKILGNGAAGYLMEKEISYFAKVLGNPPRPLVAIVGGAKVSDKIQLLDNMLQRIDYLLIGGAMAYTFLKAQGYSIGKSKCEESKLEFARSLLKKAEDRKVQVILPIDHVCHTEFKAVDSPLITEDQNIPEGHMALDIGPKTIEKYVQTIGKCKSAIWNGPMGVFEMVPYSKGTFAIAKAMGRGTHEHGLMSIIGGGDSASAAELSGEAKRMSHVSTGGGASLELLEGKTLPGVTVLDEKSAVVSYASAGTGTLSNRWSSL
Pol iota confirm: Human Pol iota inhibitor confirmatory assay. shares compounds with Pol kappa inh. Pol iota primer extension, TAMRA/BHQ fluorescence. Potency, µM, usual class: inhibitors. 1,500 tested, 77% active. AID 720496
Numbers stand for hits; [ ] = dose if it differs, or a comment. Rows were chosen to be rich in hits. Some 2.4% of all compounds tested hit in one or more screens of this group. Calls come from the whole dose curve; as a rule, active = well fitted curve in the direction sought with a large enough effect; inconclusive = small, poorly fitted or top-dose-only effect, or another doubt; inactive = no such curve, though single readings can be large; an effect the other way counts as inactive or inconclusive.

For C=CCN1C(=O)/C(=C/c2ccc(O)c(OC)c2)S/C1=N/c1nccs1 the results were FEN1 inhibitor inconclusive, POLB inh inactive, Pol kappa inh inactive, POLI inh inactive, POLH inh inactive and WRN inhibitor inactive.
c1ccc(CNc2ncnc3ccccc23)cc1 was read as FEN1 inhibitor inactive, POLB inh inactive, Pol kappa inh inactive, POLI inh inactive, POLH inh inactive and WRN inhibitor inactive.
`Cc1ccc(S(=O)(=O)NCC(=O)OCC(=O)c2cc(C)n(-c3ccccc3)c2C)cc1` gave FEN1 inhibitor inactive, POLB inh inactive, Pol kappa inh inactive, POLI inh inactive, POLH inh inactive and WRN inhibitor inactive.
Screening O=Cc1cn(-c2ccccc2)nc1-c1cc2cc(O)ccc2oc1=O returned FEN1 inhibitor inactive, POLB inh 56.2µM, Pol kappa inh inconclusive, POLI inh 22.4µM, POLH inh inconclusive, WRN inhibitor inconclusive and Pol iota confirm inconclusive.
For O=c1cc2oc3cc(O)c(O)cc3c(-c3ccccc3O)c-2cc1O the results were FEN1 inhibitor 22.4µM, POLB inh 39.8µM, Pol kappa inh 4.47µM, POLI inh inactive, POLH inh inconclusive, WRN inhibitor inactive and PGK validate 1.16µM.
Cc1ccccc1OCC(=O)Nc1ccc(NC(=O)c2ccco2)cc1 was read as FEN1 inhibitor inactive, POLB inh inactive, Pol kappa inh inactive, POLI inh inactive, POLH inh inactive and WRN inhibitor inactive.
O=C1C=CC(=O)c2c(O)c(CO)c(CO)c(O)c21 was read as FEN1 inhibitor 15.8µM, Pol kappa inh 3.55µM, POLI inh 3.16µM, POLH inh 1µM, WRN inhibitor 7.94µM and PGK validate 8.19µM.
Screening COc1cc2ccccc2cc1C(=O)OCC(=O)N(C)c1c(N)n(Cc2ccccc2)c(=O)[nH]c1=O returned FEN1 inhibitor inactive, Pol kappa inh inactive, POLI inh inactive, POLH inh inactive and WRN inhibitor inactive.
`COc1ccc(-n2nc(C(=O)Nc3ccc(OC)c(OC)c3)c3c4ccccc4n(C)c3c2=O)cc1` gave FEN1 inhibitor inactive, POLB inh inactive, Pol kappa inh inactive, POLI inh inconclusive, POLH inh inconclusive, WRN inhibitor inactive[11.6 µM] and Pol iota confirm 4.74.
COc1ccc(OC)c(NC(=O)Cn2c(=O)cc(-c3ccccc3)c3c(C)nn(C)c32)c1 was read as FEN1 inhibitor inactive, POLB inh inconclusive, Pol kappa inh inactive, POLI inh inactive, POLH inh inconclusive and Pol iota confirm 47.4.
`CCOc1ccc(C(=O)Nc2cc(C)ccn2)cc1` gave FEN1 inhibitor inactive, POLB inh inactive, Pol kappa inh inactive, POLI inh inactive, POLH inh inactive, WRN inhibitor inconclusive and PGK validate 16.3µM.
Cc1ccccc1N=Nc1ccc(O)c2ncccc12 was read as FEN1 inhibitor inactive, POLB inh inactive, Pol kappa inh inactive, POLI inh inactive, POLH inh inactive and WRN inhibitor inactive.
`Cc1ccc(-c2nc3ccccc3[nH]2)cc1NC(=O)COc1ccc(Cl)cc1Cl` gave FEN1 inhibitor inactive, POLB inh inactive, Pol kappa inh inactive, POLI inh inactive and POLH inh inactive.
For CNCc1ccccc1Sc1ccc(O)c(O)c1 the results were FEN1 inhibitor inconclusive, POLB inh inconclusive, Pol kappa inh 79.4µM, POLI inh 28.2µM, POLH inh inactive, WRN inhibitor inconclusive and Pol iota confirm 75.2.
`Cc1ccc(-c2cc(-c3ccccc3)nc(N)c2C#N)o1` gave FEN1 inhibitor inactive, POLB inh inactive, Pol kappa inh inactive, POLI inh inactive, POLH inh inactive and WRN inhibitor inactive.
`Cn1c2ccccc2c(=O)c2ccc(C#Cc3ccccn3)cc21` gave FEN1 inhibitor inactive, POLB inh 25.1µM, Pol kappa inh inactive, POLI inh 31.6µM, POLH inh 28.2µM, WRN inhibitor inactive[11.6 µM] and Pol iota confirm inconclusive.
For CCOC(=O)c1c(SCC(=O)Nc2cc(Cl)cc(Cl)c2)nc(=O)[nH]c1C the results were FEN1 inhibitor inactive, POLB inh inactive, Pol kappa inh inactive, POLI inh inactive and POLH inh inactive.
N#Cc1c(-c2cccnc2)c2c([nH]c1=S)CCCC2 was read as FEN1 inhibitor inactive, POLB inh inactive, Pol kappa inh inactive, POLI inh inconclusive, POLH inh inactive and WRN inhibitor inactive.
COc1ccc(NC(=O)CCN=C2NS(=O)(=O)c3ccccc32)cc1S(=O)(=O)N(C)C was read as FEN1 inhibitor inactive, Pol kappa inh inactive, POLI inh inactive, POLH inh inactive and WRN inhibitor inactive.
Screening O=C(CCc1ccc(S(=O)(=O)N2CCOCC2)cc1)N/N=C/c1ccc(O)c(O)c1O returned FEN1 inhibitor inconclusive, POLB inh 12.6µM, Pol kappa inh 8.91µM, POLI inh 2.82µM, POLH inh inconclusive, WRN inhibitor 79.4µM and Pol iota confirm inconclusive.
`COc1ccc(C(=O)N2CCCc3ccccc32)cc1Br` gave FEN1 inhibitor inactive, POLB inh inactive, Pol kappa inh inactive, POLI inh inactive, POLH inh inactive and WRN inhibitor inactive.
For NNc1ccc([N+](=O)[O-])c2[nH][nH]c(=O)c12 the results were POLH inh 2µM, WRN inhibitor 20µM and PGK validate 2.59µM.
Cc1ccc(-c2cc(C(=O)Nc3ccc(S(=O)(=O)N4CC(C)OC(C)C4)cc3)[nH]n2)c(O)c1 (centres undefined) was read as FEN1 inhibitor inconclusive, POLB inh 17.8µM, Pol kappa inh inconclusive, POLI inh 39.8µM, POLH inh inactive, WRN inhibitor inconclusive and Pol iota confirm 75.2.
For O=[N+]([O-])c1ccc(Oc2ccc(S(=O)(=O)Nc3ccccc3)cc2)cc1 the results were FEN1 inhibitor inactive, POLB inh inactive, Pol kappa inh inactive, POLI inh inactive, POLH inh inactive and WRN inhibitor inactive.
For O=C(N/N=C/C=C\c1ccccc1[N+](=O)[O-])c1cc(-c2ccc3ccccc3c2)n[nH]1 the results were FEN1 inhibitor inactive, POLB inh 17.8µM, Pol kappa inh inactive, POLI inh inconclusive, POLH inh inconclusive, WRN inhibitor inactive and Pol iota confirm 37.7.
Screening CCCSc1ncc(Cl)c(C(=O)N(Cc2ccc(Cl)cc2)Cc2ccco2)n1 returned FEN1 inhibitor inactive, POLB inh inactive, Pol kappa inh inactive and POLI inh inactive.
